Measurements published in PubChem BioAssay AID430 (Sanford-Burnham Center for Chemical Genomics, 2006).
About 1,100 (1.7%) of roughly 63,000 compounds were called active. For the sample, actives were picked, then their nearest neighbours and some compounds at random. Results with a measured potency or affinity are listed apart. Unmarked numbers belong to inactive results. Cut-off read from the data, not from the text of the source: active = cytotoxicity above about 50%; inactive = the rest.

Assay: cytotoxicity in HPDE-C7 cells, cell-based, fluorescence, HTS (AID 430);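 note: cells exposed to compound for 48 hours before viability readout; 0% = vehicle and 100% = reference cytotoxic drug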
Details: HPDE-C7 pancreatic duct cells viability, at 10 µM, hits give high values

| Compound | cytotoxicity |
| --- | --- |
| O=S(=O)(Nc1cccnc1)c1ccc2c(c1)OCCO2 | -9.7% |
| Cn1cccc1Cc1nnc(SCC(=O)Nc2ccc(F)cc2)n1-c1ccc(F)cc1 | -3.8% |
| Cc1ccc(-c2nnn(CC(=O)N(c3ccccc3)C(C(=O)NC3CCCC3)c3ccco3)n2)o1 (stereo not drawn) | -1% |
| COC(=O)c1c(NC(C)=O)sc2c1CCCC2 | -2% |
| CCN(CC)C(=O)CSC1=Nc2ccccc2C2=NC(Cc3c[nH]c4ccccc34)C(=O)N12 (stereo not drawn) | -6.1% |
| CC(Sc1ccc2ccccc2n1)C(=O)O (stereo not drawn) | 4.7% |
| c1ccc2[nH]c(-c3ccnc4ccccc34)nc2c1 | 3% |
| CCOC(=O)N1CCN(C(=O)CCn2c(=S)[nH]c3cc(OCC)c(OCC)cc3c2=O)CC1 | 1.3% |
| COCCCn1c(=O)c2ccccc2c2ccccc2c1=O | -14.8% |
| CCCc1[nH]nc2c1C(c1ccc(OC)cc1OC)C(C#N)=C(N)O2 (stereo not drawn) | -5% |
| O=C(O)c1[nH]c2ccc(Cl)cc2c1CC(=O)N1CCN(c2ccccc2)CC1 | 5.3% |
| COCCN(CC(=O)NCc1ccc(F)cc1)C(=O)CCC(=O)Nc1nccs1 | 3.1% |
| O=C(NC1CCCCC1)c1sc(=S)n2c1[nH]c(=O)c1ccccc12 | 82.6% (active) |
| Cc1ccc2c(c1)N(C(=O)CSc1nncn1C)C(C)(C)c1ssc(=S)c1-2 | 14.3% |
| Cc1cc(=O)[nH]c(SCc2nc3ccccc3s2)n1 | 57% (active) |
| COc1ccc(-n2c(Cc3cccn3C)nnc2SCC(=O)NC2CCCC2)cc1 | -16% |
| O=C(CN1CCCC(O)C1)N1c2ccccc2Sc2ccc(C(F)(F)F)cc21 (stereo not drawn) | 24% |
| O=C(COc1cccc(-n2cnnn2)c1)N1CCOCC1 | 18.5% |
| CCNS(=O)(=O)c1ccc(NC(=O)c2ccccc2OCC)cc1 | 10.2% |
| COc1ccc(OC)c(Nc2nc(-c3cccs3)cs2)c1 | 44% |
| O=C(Nc1ccccc1N1CCN(c2ccc(F)cc2)CC1)C1CCCCC1 | -6.3% |
| Cc1ccc(N2C(N)=NC(N)=NC23CCCC3)c(C)c1 | -2.3% |
| COc1cccc2[nH]c3c(N4CCN(Cc5ccc6c(c5)OCO6)CC4)ncnc3c12 | 47.6% |

| Compound | cytotoxicity |
| --- | --- |
| CCOC(=O)C1=C(C)NC(C)=C(C(=O)OCC)C1C(=O)OCC(=O)N1CCC(C)CC1 | 0% |
| O=C1CC(c2ccncc2)c2cc3c(cc2N1)OCCO3 (stereo not drawn) | -10.2% |
| CCOC(=O)c1sc2nc(NC(=O)C3CC3)sc2c1C | 16% |
| Cc1cccc2cc(CN(Cc3ccco3)C(=O)c3cccs3)c(=O)[nH]c12 | -11.9% |
| COc1cccc(-c2nc(-c3ccc(NC(=O)c4cccnc4)cc3)no2)c1 | 70.7% (active) |
| Cc1ccc2cc3c(N)c(C(=O)N4CCOCC4)sc3nc2c1 | -0.1% |
| Cc1cc2cc(CN(Cc3ccco3)C(=O)C3CCCCC3)c(=O)[nH]c2cc1C | -2% |
| COc1cc(C2c3c(n[nH]c3C)C(=O)N2c2ccc(Br)cc2)ccc1O (stereo not drawn) | 27.9% |
| C=CCn1c(SCc2csc(C)n2)nc2sc3c(c2c1=O)CCCCC3 | 4.7% |
| CSc1cccc(-n2cc(-c3ccc4c(c3)OCO4)[nH]c2=O)c1 | 52.8% (active) |
| Cn1c(-c2ccc3c(c2)OCO3)cnc1NCc1ccc(Cl)cc1 | 43.1% |
| CCN(Cc1cc2cc(C)ccc2[nH]c1=O)C(=O)c1cccc(OC)c1 | 0.1% |
| Cc1ccc(-c2cc(-c3ccc(F)cc3)nc(N)c2C#N)o1 | 20.1% |
| CCCCOc1ccc(-c2c(C#N)c(N)nc(SCC(N)=O)c2C#N)cc1 | 82.5% (active) |
| C=C(C)CSc1nc2ncccc2[nH]1 | -0.6% |
| Cc1cccc(NC(=O)Nc2ccc(C#N)cc2)n1 | -0.1% |
| COc1ccc(C(CNC(=O)Cc2cc(OC)c(OC)c(OC)c2)N2CCCC2)cc1 (stereo not drawn) | -31.8% |
| Cc1ccc2[nH]c3c(c2c1)CN(C(=O)CN1CCN(c2ccccc2F)CC1)CC3 | 14.7% |
| Cc1ccc(NCC(O)C(O)C(O)CO)cc1C (stereo not drawn) | 53.3% (active) |
| CCn1cnc2scc(-c3ccccc3)c2c1=O | -9.7% |
| Cc1cc(C(=O)Nc2sc3c(c2C#N)CCCC3)no1 | -1.6% |
| CCOC(=O)CN1C(=O)COc2ccc(Cl)cc21 | -8.8% |
| Cn1cc(C(=O)NC2CCCCCC2)c(=O)c2cc(S(=O)(=O)N3CCCC3)ccc21 | -2.6% |

| Compound | cytotoxicity |
| --- | --- |
| O=C(C1=C(O)C(=O)N(CCN2CCOCC2)C1c1cccs1)c1cc2ccccc2o1 (stereo not drawn) | -34.2% |
| Cc1ccc(S(=O)(=O)n2nc(OC(=O)c3c(-c4ccccc4Cl)noc3C)cc2N)cc1 | 79.3% (active) |
| CC(OC(=O)c1cccc(NS(C)(=O)=O)c1)C(=O)Nc1ccc(N2CCOCC2)cc1 (stereo not drawn) | -30.2% |
| CC(OC1=CC(=O)CCC1)C(=O)c1ccccc1 (stereo not drawn) | -4.7% |
| CSc1nc(N)nc(SCC(=O)C23CC4CC(CC(C4)C2)C3)c1C#N | 74% (active) |
| CCOc1ccc2nc(-c3ccccc3)[nH]c2c1 | 56.7% (active) |
| CCCCOC(=O)CSC1=C(C#N)C(c2ccc3c(c2)OCO3)CC(=O)N1 (stereo not drawn) | 28.6% |
| OCCOCCN1CCN(C(c2ccccc2)c2ccc(Cl)cc2)CC1 (stereo not drawn) | 50.4% (active) |
| CSc1nsc(SCc2ccc(F)cc2)n1 | -4.1% |
| COc1ccc(CCC(=O)NCc2ccco2)cc1 | -5.5% |
| Cc1ccc(S(=O)(=O)NC2OC(=O)C(Cl)=C2Cl)cc1 (stereo not drawn) | 11.4% |
| Nc1c(S(=O)(=O)c2cccs2)c2nc3ccccc3nc2n1Cc1cccs1 | -1.9% |
| Fc1ccc(Br)cc1C1C=C(c2cccnc2)Nc2ncnn21 (stereo not drawn) | 16.3% |
| CC(C)OC(=O)CC(=O)CSc1nc2c(cc1C#N)CCC2 | 49.9% |
| COc1cc(O)c(NC(C)=O)c2nonc12 | -7.7% |
| COc1ccccc1-c1nnc(NC(=O)c2ccc(S(=O)(=O)N(C)Cc3ccccc3)cc2)o1 | 55.9% (active) |
| COc1ccc2nc(SCC(=O)NC(C)C)[nH]c2c1 | -13.4% |
| COC(=O)C1=C(C)OC(N)=C(C#N)C1c1ccc(OC)c(OC)c1OC (stereo not drawn) | -14.9% |
| COc1ccc(OC)c(-c2cc(C(=O)Nc3cc(C)n(Cc4ccc(Cl)cc4)n3)no2)c1 | 62.5% (active) |
| Clc1ccc(C2=Nn3c(nnc3-c3n[nH]c4c3CCC4)SC2)cc1Cl | 76.8% (active) |
| COc1ccccc1NC(=O)c1nnn(Cc2ccccc2)c1NC(C)=O | 2.6% |
| Cc1ccc(NC(=O)NC2(C(=O)NCc3ccco3)CCCCC2)cc1 | -5.6% |
